# Results from the supplement of paper PMC4466140.
# Assays:
# Test in all cases: SPOT peptide array binding signal intensity (averaged, normalized) (arbitrary units (background-subtracted, floor 0; scale differs between SH3 domains)); higher = stronger binding of the SH3 domain to the peptide
# [1] = molecular target: SpBzz1-D2
# In short: (§1)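 E. coli BL21(DE3) was used to express GST-fused SH3 domains from four yeast species, which were then purified on glutathione Sepharose. These were incubated at 10 μg/ml in TBS-based blocking buffer overnight at 4°C on cellulose membranes carrying synthetic 15-mer peptides, in which cysteines were replaced by serines. Binding signal is the replicate average of normalized, background-subtracted spot intensity, in arbitrary units that differ between domains.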
# [2] = molecular target: SpCyk3
# In short: as §1
# [3] = molecular target: SpHof1
# In short: as §1
# [4] = molecular target: SpHof1-2
# In short: as §1
# [5] = molecular target: SpHof1-3
# In short: as §1
# [6] = molecular target: SpHse1
# In short: as §1
# [7] = molecular target: SpLsb1
# In short: as §1
# [8] = molecular target: SpLsb4
# In short: as §1
# [9] = molecular target: SpMyo1
# In short: as §1
# [10] = molecular target: SpNbp2
# In short: as §1
# [11] = molecular target: SpPex13
# In short: as §1
# [12] = molecular target: SpRvs167
# In short: as §1
# [13] = molecular target: SpSla1-D1-D2
# In short: as §1
# [14] = molecular target: SpSla1-D3
# In short: as §1
# [15] = molecular target: AgAbp1
# In short: as §1
# [16] = molecular target: AgBbc1
# In short: as §1
# [17] = molecular target: AgBem1-D1
# In short: as §1
# [18] = molecular target: AgBzz1-D1
# In short: as §1
# [19] = molecular target: AgBzz1-D2
# In short: as §1
# [20] = molecular target: AgCyk3
# In short: as §1
# [21] = molecular target: AgFus1
# In short: as §1
# [22] = molecular target: AgHof1
# In short: as §1
# [23] = molecular target: AgHse1
# In short: as §1
# [24] = molecular target: AgLsb1
# In short: as §1
# [25] = molecular target: AgLsb4
# In short: as §1
# [26] = molecular target: AgMyo5
# In short: as §1
# [27] = molecular target: AgNbp2
# In short: as §1
# [28] = molecular target: AgRvs167
# In short: as §1
# [29] = molecular target: AgSho1
# In short: as §1
# [30] = molecular target: AgSla1-D1-D2
# In short: as §1
# [31] = molecular target: AgSla1-D3
# In short: as §1
# [32] = molecular target: CaAbp1-D1
# In short: as §1
# [33] = molecular target: CaAbp1-D2
# In short: as §1
# [34] = molecular target: CaBbc1
# In short: as §1
# [35] = molecular target: CaBem1-D1
# In short: as §1
# [36] = molecular target: CaBzz1-D1
# In short: as §1
# [37] = molecular target: CaBzz1-D2
# In short: as §1
# [38] = molecular target: CaCyk3
# In short: as §1
# [39] = molecular target: CaFus1
# In short: as §1
# [40] = molecular target: CaHof1
# In short: as §1
# [41] = molecular target: CaHse1
# In short: as §1
# [42] = molecular target: CaLsb1
# In short: as §1
# [43] = molecular target: CaLsb4
# In short: as §1
# [44] = molecular target: CaMyo5
# In short: as §1
# [45] = molecular target: CaNbp2
# In short: as §1
# [46] = molecular target: CaRvs167
# In short: as §1
# [47] = molecular target: CaRvs167-3
# In short: as §1
# [48] = molecular target: CaSho1
# In short: as §1
# [49] = molecular target: CaSla1-D1-D2
# In short: as §1
# [50] = molecular target: CaSla1-D3
# In short: as §1
# [51] = molecular target: ScAbp1
# In short: as §1
# [52] = molecular target: ScBbc1
# In short: as §1
# [53] = molecular target: ScBem1-D1
# In short: as §1
# [54] = molecular target: ScBzz1-D1
# In short: as §1
# [55] = molecular target: ScBzz1-D2
# In short: as §1
# [56] = molecular target: ScCyk3
# In short: as §1
# [57] = molecular target: ScFus1
# In short: as §1
# [58] = molecular target: ScHof1
# In short: as §1
# [59] = molecular target: ScHse1
# In short: as §1
# [60] = molecular target: ScLsb1
# In short: as §1
# [61] = molecular target: ScLsb2
# In short: as §1
# [62] = molecular target: ScLsb3
# In short: as §1
# [63] = molecular target: ScLsb4
# In short: as §1
# [64] = molecular target: ScMyo3
# In short: as §1
# [65] = molecular target: ScMyo5
# In short: as §1
# [66] = molecular target: ScNbp2
# In short: as §1
# [67] = molecular target: ScPex13
# In short: as §1
# [68] = molecular target: ScRvs167
# In short: as §1
# [69] = molecular target: ScSho1
# In short: as §1
# [70] = molecular target: ScSla1-D1-D2
# In short: as §1
# [71] = molecular target: ScSla1-D3
# In short: as §1
# [72] = molecular target: SpAbp1-D1
# In short: as §1
# [73] = molecular target: SpBbc1
# In short: as §1
# [74] = molecular target: SpBzz1-D1
# In short: as §1
binder,measurement,setting,value
LRIKRKPVQTFFEFI,SPOT peptide array binding signal intensity,[1],0.5
same,SPOT peptide array binding signal intensity,[2],2
same,SPOT peptide array binding signal intensity,[3],436
same,SPOT peptide array binding signal intensity,[4],14
same,SPOT peptide array binding signal intensity,[5],784
same,SPOT peptide array binding signal intensity,[6],686
same,SPOT peptide array binding signal intensity,[7],4.25
same,SPOT peptide array binding signal intensity,[8],100
same,SPOT peptide array binding signal intensity,[9],4.5
same,SPOT peptide array binding signal intensity,[10],370
same,SPOT peptide array binding signal intensity,[11],23.5
same,SPOT peptide array binding signal intensity,[12],32.5
same,SPOT peptide array binding signal intensity,[13],≤ 0
same,SPOT peptide array binding signal intensity,[14],37
LRWRHKFFLPAIAAI,SPOT peptide array binding signal intensity,[15],73
same,SPOT peptide array binding signal intensity,[16],14.2
same,SPOT peptide array binding signal intensity,[17],52.5
same,SPOT peptide array binding signal intensity,[18],≤ 0
same,SPOT peptide array binding signal intensity,[19],≤ 0
same,SPOT peptide array binding signal intensity,[20],0.5
same,SPOT peptide array binding signal intensity,[21],299
same,SPOT peptide array binding signal intensity,[22],9.38
same,SPOT peptide array binding signal intensity,[23],979
same,SPOT peptide array binding signal intensity,[24],≤ 0
same,SPOT peptide array binding signal intensity,[25],18.8
same,SPOT peptide array binding signal intensity,[26],≤ 0
same,SPOT peptide array binding signal intensity,[27],14.8
same,SPOT peptide array binding signal intensity,[28],1.17
same,SPOT peptide array binding signal intensity,[29],32
same,SPOT peptide array binding signal intensity,[30],2.5
same,SPOT peptide array binding signal intensity,[31],2.25
same,SPOT peptide array binding signal intensity,[32],312
same,SPOT peptide array binding signal intensity,[33],422
same,SPOT peptide array binding signal intensity,[34],13
same,SPOT peptide array binding signal intensity,[35],4.5
same,SPOT peptide array binding signal intensity,[36],23.2
same,SPOT peptide array binding signal intensity,[37],0.25
same,SPOT peptide array binding signal intensity,[38],1.5
same,SPOT peptide array binding signal intensity,[39],728
same,SPOT peptide array binding signal intensity,[40],≤ 0
same,SPOT peptide array binding signal intensity,[41],28.5
same,SPOT peptide array binding signal intensity,[42],0.25
same,SPOT peptide array binding signal intensity,[43],2.5
same,SPOT peptide array binding signal intensity,[44],4
same,SPOT peptide array binding signal intensity,[45],116
same,SPOT peptide array binding signal intensity,[46],12.8
same,SPOT peptide array binding signal intensity,[47],24
same,SPOT peptide array binding signal intensity,[48],228
same,SPOT peptide array binding signal intensity,[49],≤ 0
same,SPOT peptide array binding signal intensity,[50],3.12
same,SPOT peptide array binding signal intensity,[51],53.5
same,SPOT peptide array binding signal intensity,[52],0.875
same,SPOT peptide array binding signal intensity,[53],9.5
same,SPOT peptide array binding signal intensity,[54],4.5
same,SPOT peptide array binding signal intensity,[55],14.2
same,SPOT peptide array binding signal intensity,[56],18.5
same,SPOT peptide array binding signal intensity,[57],209
same,SPOT peptide array binding signal intensity,[58],1.25
same,SPOT peptide array binding signal intensity,[59],1040
same,SPOT peptide array binding signal intensity,[60],0.25
same,SPOT peptide array binding signal intensity,[61],≤ 0
same,SPOT peptide array binding signal intensity,[62],≤ 0
same,SPOT peptide array binding signal intensity,[63],4.25
same,SPOT peptide array binding signal intensity,[64],≤ 0
same,SPOT peptide array binding signal intensity,[65],≤ 0
same,SPOT peptide array binding signal intensity,[66],20.2
same,SPOT peptide array binding signal intensity,[67],≤ 0
same,SPOT peptide array binding signal intensity,[68],1.5
same,SPOT peptide array binding signal intensity,[69],759
same,SPOT peptide array binding signal intensity,[70],≤ 0
same,SPOT peptide array binding signal intensity,[71],≤ 0
same,SPOT peptide array binding signal intensity,[72],166
same,SPOT peptide array binding signal intensity,[73],1.75
same,SPOT peptide array binding signal intensity,[74],≤ 0
same,SPOT peptide array binding signal intensity,[1],≤ 0
same,SPOT peptide array binding signal intensity,[2],1
same,SPOT peptide array binding signal intensity,[3],33.1
same,SPOT peptide array binding signal intensity,[4],2.25
same,SPOT peptide array binding signal intensity,[5],830
same,SPOT peptide array binding signal intensity,[6],667
same,SPOT peptide array binding signal intensity,[7],≤ 0
same,SPOT peptide array binding signal intensity,[8],21.2
same,SPOT peptide array binding signal intensity,[9],≤ 0
same,SPOT peptide array binding signal intensity,[10],41.8
same,SPOT peptide array binding signal intensity,[11],6.25
same,SPOT peptide array binding signal intensity,[12],1
same,SPOT peptide array binding signal intensity,[13],2
same,SPOT peptide array binding signal intensity,[14],≤ 0
